This is an account of results in PubChem BioAssay (NCI).

SMILES strings stand for the structures. Compounds without any hit were thinned out: in the full panel of roughly 83,000, 20% have a hit.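 Results are percent growth after 48 hours of single-concentration exposure. 100 means growth as in untreated cells, lower positive values show inhibition; negative values down to -100 show cell death.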 A number with no mark means an inactive call. Calls of active or inactive are those of the source. Rule for the calls: active = growth percent below 10; inactive = the rest.

For this test, the system named is LOX IMVI melanoma. Put plainly: NCI-60 one-dose screen, 48 h (100 = growth as untreated, 0 = no growth, -100 = all killed). Conditions: 10 µM.
Regarding `N#CCCN1C(=O)CCC1C(=O)O` (configuration not stated), the growth was 120%.
As for `Cc1c(-c2ccc(C3CCCCC3)cc2)nc2ccc(F)cc2c1C(=O)O`, the figure is 8.7% (active); as for `O=C(OCc1ccccc1)n1nnc2ccccc21`, 99.6%; as for `CCOC(=O)Nc1nccs1`, 103%.
The figure for `CCC(/C=C\C(C)=O)CC` is 97.4%; for `OCC(O)COc1ccc(Cl)cc1Cl` (configuration not stated) it is 111%.
On to `CSc1nsc(N)n1`, for which the growth was 98.2%.
As for `CC(=O)Nc1ncc(S(=O)(=O)c2ccc([N+](=O)[O-])cc2)s1`, the growth was 106%.
Regarding `Cc1ccc(N2C(=O)c3cccc4c(N)c(S(=O)(=O)O)cc(c34)C2=O)cc1`, the growth is 95%.
The figure for `Oc1cccnc1CN1CCCC1` is 96.6%.
Regarding `CC(C)c1ccc(C(=O)OCCCl)cc1`, the growth was 97.1%.
Turning to `CCOP(=O)(OCC)/C(=C\N1C(=O)CC(=O)NC1=S)C(=O)OC`, the growth is 98.6%.
As for `Cc1cc2c(C(C)C)c(O)c(O)c(C=Nc3ccccc3[N+](=O)[O-])c2c(O)c1-c1c(C)cc2c(C(C)C)c(O)c(O)c(C=Nc3ccccc3[N+](=O)[O-])c2c1O`, the growth is 81.3%.
Regarding `COc1ccc(/C=N/NC(=O)COCC(=O)N/N=C/c2ccc(OC)cc2)cc1`, the growth is 102%.
For `CCOC(=O)CSCCC#N`, the growth is 96.3%.
As for `CCCCCCCCNC(=O)C(C)C`, the growth is 98%.
As to `C1=NCCc2ccccc21`, the growth is 100%.
`O=[N+]([O-])c1ccc(-c2nc(N(CCO)CCO)c3ccccc3n2)o1`: the growth is -65.6% (active).
As for `Cc1cc(CO)c(O)c(CO)c1`, the growth is 90.7%.
For `CC(=O)Nc1ccc(/C=C2\SC(=S)N(/C=C(\C(C)=O)C(N)=O)C2=O)cc1`, the growth is 78.3%.
On to `C=CCC(OC(C)=O)c1ccc(C(C)C)cc1` (configuration not stated), for which the growth is 104%.
As for `CCOc1ccc2c(c1)c(C)cc(C)[n+]2CC`, the growth is 73.8%.
With `CCOC(=O)C(COS(C)(=O)=O)(COS(C)(=O)=O)C(=O)OCC`, the growth is 98.3%.
Regarding `CC(=O)NC(O)C(Cl)Cl` (configuration not stated), the growth is 87.8%.
As to `Cc1cc2c3ccc(C)[n+](C)c3ccc2n1C`, the growth is 43.9%.
Turning to `O=C(CC(CC(=O)c1ccccc1)c1ccccn1)c1ccccc1`, the growth is 94.2%.
The figure for `CCOC(=O)C1(N)CCCCC1` is 102%; for `C=C(OC(C)=O)c1ccccc1` it is 94.4%.
In the case of `COc1cccc(C(=O)NNC(=O)c2cccc3ccccc23)c1`, the growth was 98.5%.
For the compound `O=Cc1ccc(F)cc1`, the growth was 101%.
On to `Clc1ccc(C(SCc2ccccc2)SCc2ccccc2)cc1`, for which the growth was 94.3%.
As for `C=COC(=O)CCOCC(CC)CCCC` (configuration not stated), the figure is 98.8%.
As for `NC(=S)c1c(N)n(C2OC(CO)C(O)C2O)c2ncnc(N)c12` (configuration not stated), the figure is -3.22% (active); as for `CCCCc1ccc2nc(NC(=O)OC)[nH]c2c1`, 25.2%.
Consider `CC(=O)C1C(=O)C(=O)N(c2cccc([N+](=O)[O-])c2)C1=O` (configuration not stated), for which the growth is 105%.
Regarding `Cc1cccnc1NC1OC(=O)c2ccccc21` (configuration not stated), the growth was 94.9%.
Regarding `CSc1nc2[nH]ncc2c(=O)[nH]1`, the growth is 97.2%.
